RGS16-Gao HTS: modulates binding between human RGS16 and Galphao | binding response (% of control), % at 10 µM | bead-based flow cytometry RGS16-Galphao binding, fluorescence; actives lie on both sides | 220,000 compounds, 0.38% hits | AID 1441 | O15492+P09471;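 also: Galphao activated by GDP with aluminum fluoride before binding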
Target sequence (O15492 whole entry, looked up): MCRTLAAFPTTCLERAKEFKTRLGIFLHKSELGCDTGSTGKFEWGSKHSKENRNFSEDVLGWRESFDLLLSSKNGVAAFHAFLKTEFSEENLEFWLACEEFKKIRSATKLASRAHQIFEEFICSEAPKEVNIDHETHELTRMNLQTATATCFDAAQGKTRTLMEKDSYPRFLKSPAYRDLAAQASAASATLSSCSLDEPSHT
Target sequence (P09471 whole entry, looked up): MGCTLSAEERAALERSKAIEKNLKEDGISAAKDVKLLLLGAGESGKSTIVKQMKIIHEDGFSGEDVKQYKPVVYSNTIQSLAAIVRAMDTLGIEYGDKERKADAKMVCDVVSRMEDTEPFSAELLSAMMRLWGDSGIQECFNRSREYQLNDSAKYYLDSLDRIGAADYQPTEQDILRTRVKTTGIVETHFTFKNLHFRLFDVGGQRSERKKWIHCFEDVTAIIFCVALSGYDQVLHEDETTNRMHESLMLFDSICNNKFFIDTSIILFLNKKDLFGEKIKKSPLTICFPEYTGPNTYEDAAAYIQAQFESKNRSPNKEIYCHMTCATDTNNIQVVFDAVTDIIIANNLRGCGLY
GSH fluor: GSH bead compound fluorescence profile; GSH beads flow cytometry, compound fluorescence 488/530 nm; stronger effect = higher value; 190,000 compounds, 0.25% hits; AID 1776; fluorescence (KMESF) at 10 µM; in the data active = fluorescence above about 89;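 also: glutathione beads carrying GST-tagged Bcl family fusion proteins plus one bare bead set; values are compound well signal with DMSO vehicle wells as background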
RGS7-Gao: modulates binding of RGS7 to human Galphao | P09471 | Multiplexed bead flow cytometry; actives lie on both sides | binding response (% of control), % at 10 µM | 220,000 compounds, 0.35% hits | AID 1439; in the data active = binding response below about 49% or above about 150%; inconclusive = no clear call, values can overlap the other calls; inactive = in between;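 also: fluorescent Galphao held in activated GDP-AlF4 state binding bead-coupled RGS7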
Target sequence (P09471 whole entry, looked up): as above
RGS8-Gao reg: human RGS8-Galphao interaction regulation; P09471; multiplexed bead flow cytometry, RGS8-Galphao binding; actives lie on both sides; response (percent of control binding), % at 10 µM; 220,000 compounds, 0.34% hits; in the data active = response below about 60% or above about 140%; inactive = in between;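 also: Galphao activated as the GDP aluminium fluoride complex binding bead-coupled RGS8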
Avidin bead fluor: avidin bead compound fluorescence profile; fluorescence (KMESF) at 10 µM; AID 1775; 220,000 compounds, 0.38% hits; Avidin beads, compound fluorescence 488/530 nm, flow cytometry; stronger effect = higher value; in the data active = fluorescence above about 47
RGS4-Gao reg: modulates binding of RGS4 to human Galphao; AID 1415; 220,000 compounds, 0.33% hits; binding response (% of control), % at 10 µM; Multiplexed bead flow cytometry; actives lie on both sides; P09471; in the data active = binding response below about 49% or above about 150%; inactive = in between;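 also: fluorescent Galphao activated with aluminum fluoride binding bead-coupled RGS4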
RGS-Gao: RGS4-Galphao interaction regulator (human). shares compounds with RGS16-Gao HTS. 1,600 compounds, 99% hits. AID 1504. RGS4–Galpha-o binding response, % at 10 µM. multiplexed bead flow cytometry, RGS–Galpha-o binding;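 also: fluorescently labeled Galpha-o bound to GDP with aluminium fluoride binding biotinylated RGS beads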
Biotin-avidin: biotin-avidin bead binding disruption counter-screen | shares compounds with RGS16-Gao HTS | streptavidin beads, fluorescein-biotin binding, flow cytometry | inhibition, % at 10 µM | 1,700 tested, under 10 active | AID 1783;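 active = inhibition above 50%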;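 also: median green fluorescence of gated singlet beads compared with DMSO control wells; 0% = DMSO wells and 100% = complete loss of bead fluorescence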
RGS8-Gao confirm: confirmation of regulators of human RGS8-Galphao interaction. bead-based flow cytometry RGS8-Galphao binding, fluorescence; actives lie on both sides. binding response (% of control), % at 10 µM. 1,700 compounds, 3% hits. shares compounds with RGS16-Gao HTS; in the data active = binding response below about 72% or above about 130%; inactive = in between;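 also: Galphao activated as GDP AlF4 complex before binding bead RGS8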
RGS7-Gao single: RGS7-Galphao interaction regulation, single point confirmation. shares compounds with RGS16-Gao HTS. bead-based flow cytometry RGS7-Galphao binding; actives lie on both sides. response (percent of control binding), % at 10 µM. 1,700 compounds, 7.8% hits; in the data active = response below about 75% or above about 130%; inactive = in between;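 also: fluorescent Galphao activated with GDP and aluminum fluoride binding bead-coupled RGS7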
RGS16-Gao conf: RGS16-Galphao interaction regulation, single point confirmation; shares compounds with RGS16-Gao HTS; bead-based flow cytometry, RGS16-Galphao binding; actives lie on both sides; response (% of control binding), % at 10 µM; 1,700 compounds, 4% hits; in the data active = response below about 74% or above about 130%; inactive = in between;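 also: Galphao activated as the GDP aluminium fluoride complex binding bead-coupled RGS16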
RGS4-Gao confirm: RGS4-Galphao interaction regulation, single point confirmation; shares compounds with RGS16-Gao HTS; RGS4-Galphao binding, multiplexed bead flow cytometry; actives lie on both sides; binding response (% of control), % at 10 µM; 1,700 compounds, 4% hits; AID 1840; in the data active = binding response below about 74% or above about 130%; inactive = in between
RGS19-Gao single: RGS19-Galphao interaction regulation, single point confirmation; shares compounds with RGS16-Gao HTS; bead-based flow cytometry RGS19-Galphao binding; actives lie on both sides; response (percent of control binding), % at 10 µM; 1,700 compounds, 5% hits; in the data active = response below about 50% or above about 160%; inactive = in between;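 also: 100% = no compound control and 0% = blank background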
Numbers without * were called inactive; [ ] = another dose, or the depositor's remark. Rows were chosen to be rich in hits. Some 1.2% of all compounds tested hit in one or more screens of this group. Unless noted, no rule for the calls is given here.

Results for CC(=O)Nc1ccc(NC(=S)Nc2ccccc2)cc1 ?
GSH fluor: 17; Biotin-avidin: 2; RGS8-Gao confirm: 103; RGS7-Gao single: 109; RGS16-Gao conf: 103; RGS4-Gao confirm: 106; RGS19-Gao single: 104

Results for CCc1ccc(N(CC(=O)Nc2nc3ccc(C)cc3s2)S(=O)(=O)c2c(C)noc2C)cc1 ?
RGS16-Gao HTS: 102; GSH fluor: 29; RGS7-Gao: 103; RGS8-Gao reg: 102; Avidin bead fluor: 6; RGS4-Gao reg: 103

What do the screens show for `N/C(=N\OC(=O)CN1C(=O)c2ccccc2C1=O)c1ccc(Br)cc1`?
RGS16-Gao HTS: 99; GSH fluor: 20; RGS7-Gao: inconclusive; RGS8-Gao reg: 101; Avidin bead fluor: 9; RGS4-Gao reg: 99

What do the screens show for `COc1nc(-c2ccccc2)cc(-c2ccccc2)n1`?
RGS16-Gao HTS: 107; GSH fluor: 26; RGS7-Gao: 207*[activator]; RGS8-Gao reg: 98; Avidin bead fluor: 260*; RGS4-Gao reg: 133; RGS-Gao: 133*; Biotin-avidin: 0; RGS8-Gao confirm: 104; RGS7-Gao single: 107; RGS16-Gao conf: 105; RGS4-Gao confirm: 104; RGS19-Gao single: 112

What do the screens show for `Cn1c(=O)c2c(nc(SCCN3CCOCC3)n2Cc2ccc(F)cc2)n(C)c1=O`?
RGS16-Gao HTS: inactive; GSH fluor: 27; RGS7-Gao: 133; RGS8-Gao reg: 158*[activator]; Avidin bead fluor: 5; RGS4-Gao reg: 139; RGS-Gao: 139*; Biotin-avidin: 0; RGS8-Gao confirm: 103; RGS7-Gao single: 106; RGS16-Gao conf: 106; RGS4-Gao confirm: 101; RGS19-Gao single: 112

How did N/C(=N\OC(=O)N1CCOCC1)c1ccc(Br)cc1 do in these assays?
RGS16-Gao HTS: 102; GSH fluor: 16; RGS7-Gao: 99; RGS8-Gao reg: 101; Avidin bead fluor: 9; RGS4-Gao reg: 100

Results for CCN(CC)c1ccc(N=Cc2ccc([N+](=O)[O-])o2)cc1 ?
RGS16-Gao HTS: 20*; GSH fluor: 8; RGS7-Gao: 56; RGS8-Gao reg: 71; Avidin bead fluor: 2; RGS4-Gao reg: 69; RGS-Gao: 69*; Biotin-avidin: -1; RGS8-Gao confirm: 93; RGS7-Gao single: 76; RGS16-Gao conf: 91; RGS4-Gao confirm: 85; RGS19-Gao single: 86

Results for N#CC1=C(N)N=C(SCc2cccc3ccccc23)C(C(N)=O)C12CCCCC2 (stereo unspecified) ?
RGS16-Gao HTS: 119; GSH fluor: 37; RGS7-Gao: 102; RGS8-Gao reg: 99; Avidin bead fluor: 8; RGS4-Gao reg: 103

What do the screens show for `CCCCN1C(=O)NC(NC(C)=O)(C(F)(F)F)C1=O` (stereo unspecified)?
RGS16-Gao HTS: 103; GSH fluor: 12; RGS7-Gao: 100; RGS8-Gao reg: 100; Avidin bead fluor: 7; RGS4-Gao reg: 100

Results for COC(=O)C(NC(=O)c1ccccc1)=C(C)C ?
RGS16-Gao HTS: 107; GSH fluor: 14; RGS7-Gao: 110; RGS8-Gao reg: 101; Avidin bead fluor: 21; RGS4-Gao reg: 101

How did O=C1c2cccc3c([N+](=O)[O-])ccc(c23)C(=O)N1CCc1ccccn1 do in these assays?
RGS16-Gao HTS: 96; RGS7-Gao: inconclusive; RGS8-Gao reg: 98; Avidin bead fluor: 8; RGS4-Gao reg: 96

How did Cc1cc(C)cc(C(=O)NCC(=O)OCc2c(C)noc2C)c1 do in these assays?
RGS16-Gao HTS: 1.9*; GSH fluor: 10; RGS7-Gao: -0.1*; RGS8-Gao reg: 15*; Avidin bead fluor: -5; RGS4-Gao reg: 16*; Biotin-avidin: 1; RGS8-Gao confirm: 101; RGS7-Gao single: 102; RGS16-Gao conf: 100; RGS4-Gao confirm: 98; RGS19-Gao single: 102

Results for COc1cc2c(cc1OC)C(C1C(=O)CC(C)(C)CC1=O)N(C(=O)CCl)CC2 (stereo unspecified) ?
RGS16-Gao HTS: 17*; GSH fluor: 7; RGS7-Gao: 92; RGS8-Gao reg: 74; Avidin bead fluor: 7; RGS4-Gao reg: 90; RGS-Gao: 90*; Biotin-avidin: 0; RGS8-Gao confirm: 99; RGS7-Gao single: 99; RGS16-Gao conf: 101; RGS4-Gao confirm: 100; RGS19-Gao single: 103

What do the screens show for `COc1ccc(Cn2c(=O)[nH]c3cc(C(=O)NCCCOC(C)C)ccc3c2=O)cc1`?
RGS16-Gao HTS: 104; GSH fluor: 26; RGS7-Gao: 99; RGS8-Gao reg: 101; Avidin bead fluor: 10; RGS4-Gao reg: 98

What do the screens show for `CCOc1ccccc1-n1nnnc1SCC(=O)O`?
RGS16-Gao HTS: 93; RGS7-Gao: inconclusive; RGS8-Gao reg: 97; Avidin bead fluor: 8; RGS4-Gao reg: 96

How did Cc1ccc(Cn2ccc(=O)c(OCc3c(Cl)cccc3Cl)c2C)cc1 do in these assays?
RGS16-Gao HTS: 86; GSH fluor: 24; RGS7-Gao: 99; RGS8-Gao reg: 90; Avidin bead fluor: 9; RGS4-Gao reg: 87

How did NC(=O)c1oc2ccccc2c1NC(=O)c1ccco1 do in these assays?
RGS16-Gao HTS: 102; GSH fluor: 13; RGS7-Gao: 98; RGS8-Gao reg: 100; Avidin bead fluor: 21; RGS4-Gao reg: 101

How did CCOC(=O)Nc1ccc(Cc2ccncc2)cc1 do in these assays?
RGS16-Gao HTS: 101; GSH fluor: 15; RGS7-Gao: 101; RGS8-Gao reg: 99; Avidin bead fluor: 10; RGS4-Gao reg: 104

Bioassay records (PubChem)
